We go through 3 compounds from ChEMBL document CHEMBL2218924, “A broad activity screen in support of a chemogenomic map for kinase signalling research and drug discovery” (Biochem J, 2013).

For test [1], the target named is Serine/threonine-protein kinase SIK1 (Homo sapiens) (UniProt P57059). As to conditions: at 10 µM.
Test [2] concerns the target SRSF protein kinase 1 (Homo sapiens) (UniProt Q96SB4). The note with it: at 1 µM.
Test [3] shares this target. The note with it: at 10 µM.
For test [4], the target named is SRSF protein kinase 2 (Homo sapiens) (UniProt P78362). The note with it: at 1 µM.
Test [5] shares this target. The note with it: at 10 µM.
The target in test [6] is Serine/threonine-protein kinase 33 (Homo sapiens) (UniProt Q9BYT3). As to conditions: at 1 µM.
For test [7] the target is unchanged. As to conditions: at 10 µM.
Test [8] has as its target Serine/threonine-protein kinase PLK2 (Homo sapiens) (UniProt Q9NYY3). The note with it: at 1 µM.
Test [9] has the same target. The note with it: at 10 µM.
For test [10], the target named is Tyrosine-protein kinase SYK (Homo sapiens) (UniProt P43405). The note with it: at 1 µM.
For test [11] the target is unchanged. As to conditions: at 10 µM.
Test [12] addresses T1, Mitogen-activated protein kinase kinase kinase 7 (Homo sapiens) (UniProt O43318).
T1 sequence (whole entry): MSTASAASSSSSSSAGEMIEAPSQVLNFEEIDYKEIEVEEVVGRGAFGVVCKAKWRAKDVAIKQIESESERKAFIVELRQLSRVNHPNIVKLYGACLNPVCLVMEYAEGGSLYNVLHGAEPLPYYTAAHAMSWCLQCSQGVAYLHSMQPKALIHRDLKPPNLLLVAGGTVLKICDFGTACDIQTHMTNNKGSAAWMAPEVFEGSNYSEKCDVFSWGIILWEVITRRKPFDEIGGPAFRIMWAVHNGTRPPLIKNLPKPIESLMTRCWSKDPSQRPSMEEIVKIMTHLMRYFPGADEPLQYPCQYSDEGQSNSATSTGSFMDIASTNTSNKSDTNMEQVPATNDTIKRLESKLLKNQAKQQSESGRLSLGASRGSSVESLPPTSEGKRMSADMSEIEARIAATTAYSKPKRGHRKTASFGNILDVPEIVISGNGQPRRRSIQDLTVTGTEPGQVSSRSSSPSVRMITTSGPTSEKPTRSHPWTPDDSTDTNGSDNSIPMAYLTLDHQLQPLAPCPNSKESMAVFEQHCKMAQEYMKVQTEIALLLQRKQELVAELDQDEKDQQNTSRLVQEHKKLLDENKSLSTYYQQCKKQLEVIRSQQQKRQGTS
The note with it: at 1 µM.

The target of test [13] is T1, Mitogen-activated protein kinase kinase kinase 7 (Homo sapiens). The note with it: at 10 µM.
The target in test [14] is T2, Serine/threonine-protein kinase TAO1 (Homo sapiens) (UniProt Q7L7X3).
T2 sequence (whole entry): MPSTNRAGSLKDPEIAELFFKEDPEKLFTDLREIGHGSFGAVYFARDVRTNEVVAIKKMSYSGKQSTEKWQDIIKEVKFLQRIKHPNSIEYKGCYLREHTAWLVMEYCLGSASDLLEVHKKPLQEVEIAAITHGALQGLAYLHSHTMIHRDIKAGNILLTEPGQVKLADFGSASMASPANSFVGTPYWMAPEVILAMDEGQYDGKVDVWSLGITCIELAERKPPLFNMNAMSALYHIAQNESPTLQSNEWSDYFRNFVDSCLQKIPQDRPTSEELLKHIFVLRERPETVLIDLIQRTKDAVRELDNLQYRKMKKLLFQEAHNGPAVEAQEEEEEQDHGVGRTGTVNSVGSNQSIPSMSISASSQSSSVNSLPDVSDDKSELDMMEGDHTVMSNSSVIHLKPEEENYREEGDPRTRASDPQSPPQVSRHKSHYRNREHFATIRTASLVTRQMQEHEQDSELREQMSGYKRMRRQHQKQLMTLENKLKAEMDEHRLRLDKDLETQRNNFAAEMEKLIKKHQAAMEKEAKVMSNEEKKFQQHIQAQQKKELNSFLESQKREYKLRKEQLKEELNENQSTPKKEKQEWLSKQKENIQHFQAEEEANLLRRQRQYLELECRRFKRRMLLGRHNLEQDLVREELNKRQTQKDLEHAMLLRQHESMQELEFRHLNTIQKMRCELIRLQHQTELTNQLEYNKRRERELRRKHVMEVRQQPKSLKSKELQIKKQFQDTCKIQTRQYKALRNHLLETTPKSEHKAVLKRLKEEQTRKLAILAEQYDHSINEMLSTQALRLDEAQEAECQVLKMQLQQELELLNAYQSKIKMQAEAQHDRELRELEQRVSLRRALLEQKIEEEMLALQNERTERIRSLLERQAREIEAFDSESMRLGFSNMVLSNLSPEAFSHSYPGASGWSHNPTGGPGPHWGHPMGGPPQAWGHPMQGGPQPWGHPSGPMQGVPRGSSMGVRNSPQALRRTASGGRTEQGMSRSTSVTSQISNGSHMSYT
The note with it: at 1 µM.

Test [15] has as its target T2, Serine/threonine-protein kinase TAO1 (Homo sapiens). The note with it: at 10 µM.
Test [16] addresses T3, Serine/threonine-protein kinase TAO2 (Homo sapiens) (UniProt Q9UL54).
T3 sequence (whole entry): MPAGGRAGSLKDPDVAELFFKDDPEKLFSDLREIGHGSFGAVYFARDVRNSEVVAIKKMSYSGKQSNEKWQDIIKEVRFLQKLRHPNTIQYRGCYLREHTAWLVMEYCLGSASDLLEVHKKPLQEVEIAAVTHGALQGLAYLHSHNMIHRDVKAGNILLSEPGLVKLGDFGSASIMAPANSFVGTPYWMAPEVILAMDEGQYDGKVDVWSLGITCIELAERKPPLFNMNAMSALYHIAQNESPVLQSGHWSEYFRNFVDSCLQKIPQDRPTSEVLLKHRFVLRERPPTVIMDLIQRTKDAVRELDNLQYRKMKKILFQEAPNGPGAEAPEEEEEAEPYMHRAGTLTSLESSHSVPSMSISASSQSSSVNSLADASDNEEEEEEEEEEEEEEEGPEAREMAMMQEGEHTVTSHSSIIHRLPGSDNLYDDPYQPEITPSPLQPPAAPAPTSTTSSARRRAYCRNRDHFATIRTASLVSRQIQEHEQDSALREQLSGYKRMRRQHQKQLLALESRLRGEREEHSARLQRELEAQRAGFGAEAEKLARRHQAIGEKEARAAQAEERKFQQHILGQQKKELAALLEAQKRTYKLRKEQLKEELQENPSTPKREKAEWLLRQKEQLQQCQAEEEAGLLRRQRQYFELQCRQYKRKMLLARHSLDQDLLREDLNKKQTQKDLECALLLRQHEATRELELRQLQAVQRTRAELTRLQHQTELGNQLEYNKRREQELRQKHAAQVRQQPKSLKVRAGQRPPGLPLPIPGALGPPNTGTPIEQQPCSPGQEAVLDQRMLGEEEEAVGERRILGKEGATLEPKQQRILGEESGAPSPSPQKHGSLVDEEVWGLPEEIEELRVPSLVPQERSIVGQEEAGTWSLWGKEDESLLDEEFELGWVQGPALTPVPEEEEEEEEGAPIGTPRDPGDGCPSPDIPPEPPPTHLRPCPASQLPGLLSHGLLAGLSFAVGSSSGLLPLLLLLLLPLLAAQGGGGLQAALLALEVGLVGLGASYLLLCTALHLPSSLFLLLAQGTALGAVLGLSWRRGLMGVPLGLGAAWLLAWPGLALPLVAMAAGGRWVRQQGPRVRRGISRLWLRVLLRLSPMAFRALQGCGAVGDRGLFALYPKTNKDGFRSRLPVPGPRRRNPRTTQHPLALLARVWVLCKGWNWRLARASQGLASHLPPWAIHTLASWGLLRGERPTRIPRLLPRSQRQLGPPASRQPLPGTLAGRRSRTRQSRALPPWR
The note with it: at 1 µM.

Test [17] has as its target T3, Serine/threonine-protein kinase TAO2 (Homo sapiens). As to conditions: at 10 µM.
Test [18] deals with T4, Serine/threonine-protein kinase TAO3 (Homo sapiens) (UniProt Q9H2K8).
T4 sequence (whole entry): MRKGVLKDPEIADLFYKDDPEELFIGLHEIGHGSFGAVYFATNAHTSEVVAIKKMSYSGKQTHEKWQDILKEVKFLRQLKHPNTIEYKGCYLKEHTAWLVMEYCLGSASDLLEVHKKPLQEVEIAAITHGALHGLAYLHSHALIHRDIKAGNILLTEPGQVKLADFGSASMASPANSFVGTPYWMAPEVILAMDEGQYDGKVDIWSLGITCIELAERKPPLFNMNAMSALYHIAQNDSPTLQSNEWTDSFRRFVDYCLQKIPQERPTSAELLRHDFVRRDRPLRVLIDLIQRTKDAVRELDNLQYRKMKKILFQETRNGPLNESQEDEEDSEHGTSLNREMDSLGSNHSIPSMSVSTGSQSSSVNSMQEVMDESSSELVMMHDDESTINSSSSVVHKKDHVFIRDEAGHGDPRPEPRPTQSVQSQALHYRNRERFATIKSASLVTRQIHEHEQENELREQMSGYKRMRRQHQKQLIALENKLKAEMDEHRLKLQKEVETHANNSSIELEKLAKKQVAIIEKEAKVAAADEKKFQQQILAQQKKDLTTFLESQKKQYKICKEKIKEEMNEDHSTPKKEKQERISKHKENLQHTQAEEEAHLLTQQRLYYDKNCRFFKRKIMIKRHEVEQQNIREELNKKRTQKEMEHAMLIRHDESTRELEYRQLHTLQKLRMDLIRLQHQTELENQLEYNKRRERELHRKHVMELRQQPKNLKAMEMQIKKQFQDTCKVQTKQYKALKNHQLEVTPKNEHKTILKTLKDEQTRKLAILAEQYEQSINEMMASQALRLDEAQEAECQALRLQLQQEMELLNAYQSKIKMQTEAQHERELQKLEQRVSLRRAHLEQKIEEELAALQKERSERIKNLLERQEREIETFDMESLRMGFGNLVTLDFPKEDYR
The note with it: at 1 µM.

The target of test [19] is T4, Serine/threonine-protein kinase TAO3 (Homo sapiens). The note with it: at 10 µM.
The target of test [20] is T5, Serine/threonine-protein kinase TBK1 (Homo sapiens) (UniProt Q9UHD2).
T5 sequence (whole entry): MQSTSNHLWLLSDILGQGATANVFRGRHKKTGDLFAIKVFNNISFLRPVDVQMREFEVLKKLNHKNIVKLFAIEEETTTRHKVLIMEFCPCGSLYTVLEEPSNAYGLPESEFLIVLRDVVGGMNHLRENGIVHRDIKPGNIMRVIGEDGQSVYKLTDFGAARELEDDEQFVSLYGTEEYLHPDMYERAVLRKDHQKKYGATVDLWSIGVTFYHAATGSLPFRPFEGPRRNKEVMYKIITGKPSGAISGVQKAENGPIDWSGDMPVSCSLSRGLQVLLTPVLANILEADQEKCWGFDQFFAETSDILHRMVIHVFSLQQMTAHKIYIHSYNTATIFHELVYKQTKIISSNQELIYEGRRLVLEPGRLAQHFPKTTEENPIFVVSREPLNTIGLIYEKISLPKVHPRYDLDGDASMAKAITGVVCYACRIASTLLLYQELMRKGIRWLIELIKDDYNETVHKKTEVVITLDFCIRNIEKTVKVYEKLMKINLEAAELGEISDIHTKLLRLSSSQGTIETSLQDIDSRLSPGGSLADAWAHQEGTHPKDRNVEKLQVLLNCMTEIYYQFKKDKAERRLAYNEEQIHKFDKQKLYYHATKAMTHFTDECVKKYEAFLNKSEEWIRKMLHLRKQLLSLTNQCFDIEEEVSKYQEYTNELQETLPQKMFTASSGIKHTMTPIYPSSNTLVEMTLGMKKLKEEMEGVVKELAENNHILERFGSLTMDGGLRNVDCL
As to conditions: at 1 µM.

Sequence of Serine/threonine-protein kinase SIK1 (Homo sapiens) (P57059 whole entry): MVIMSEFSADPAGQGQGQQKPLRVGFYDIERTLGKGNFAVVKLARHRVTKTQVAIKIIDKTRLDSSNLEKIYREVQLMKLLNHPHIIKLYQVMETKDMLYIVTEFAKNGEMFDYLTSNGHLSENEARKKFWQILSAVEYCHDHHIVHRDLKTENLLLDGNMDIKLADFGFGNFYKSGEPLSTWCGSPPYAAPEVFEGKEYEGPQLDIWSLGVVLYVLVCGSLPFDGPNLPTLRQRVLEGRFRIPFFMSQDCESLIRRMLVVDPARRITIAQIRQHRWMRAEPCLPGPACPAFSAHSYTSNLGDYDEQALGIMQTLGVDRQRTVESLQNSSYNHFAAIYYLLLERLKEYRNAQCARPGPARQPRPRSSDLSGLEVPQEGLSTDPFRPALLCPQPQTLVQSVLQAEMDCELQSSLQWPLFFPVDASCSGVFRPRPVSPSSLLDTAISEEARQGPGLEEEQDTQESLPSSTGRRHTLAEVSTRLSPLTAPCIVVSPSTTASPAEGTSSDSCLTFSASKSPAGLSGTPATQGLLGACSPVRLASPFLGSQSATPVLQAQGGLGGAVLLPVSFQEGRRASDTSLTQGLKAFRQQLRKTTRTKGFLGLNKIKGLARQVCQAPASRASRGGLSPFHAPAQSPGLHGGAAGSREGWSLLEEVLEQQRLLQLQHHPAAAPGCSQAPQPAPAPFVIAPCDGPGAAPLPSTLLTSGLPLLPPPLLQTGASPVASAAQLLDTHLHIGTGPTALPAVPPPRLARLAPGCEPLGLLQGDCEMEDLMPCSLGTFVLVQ
Sequence of SRSF protein kinase 2 (Homo sapiens) (P78362 whole entry, looked up): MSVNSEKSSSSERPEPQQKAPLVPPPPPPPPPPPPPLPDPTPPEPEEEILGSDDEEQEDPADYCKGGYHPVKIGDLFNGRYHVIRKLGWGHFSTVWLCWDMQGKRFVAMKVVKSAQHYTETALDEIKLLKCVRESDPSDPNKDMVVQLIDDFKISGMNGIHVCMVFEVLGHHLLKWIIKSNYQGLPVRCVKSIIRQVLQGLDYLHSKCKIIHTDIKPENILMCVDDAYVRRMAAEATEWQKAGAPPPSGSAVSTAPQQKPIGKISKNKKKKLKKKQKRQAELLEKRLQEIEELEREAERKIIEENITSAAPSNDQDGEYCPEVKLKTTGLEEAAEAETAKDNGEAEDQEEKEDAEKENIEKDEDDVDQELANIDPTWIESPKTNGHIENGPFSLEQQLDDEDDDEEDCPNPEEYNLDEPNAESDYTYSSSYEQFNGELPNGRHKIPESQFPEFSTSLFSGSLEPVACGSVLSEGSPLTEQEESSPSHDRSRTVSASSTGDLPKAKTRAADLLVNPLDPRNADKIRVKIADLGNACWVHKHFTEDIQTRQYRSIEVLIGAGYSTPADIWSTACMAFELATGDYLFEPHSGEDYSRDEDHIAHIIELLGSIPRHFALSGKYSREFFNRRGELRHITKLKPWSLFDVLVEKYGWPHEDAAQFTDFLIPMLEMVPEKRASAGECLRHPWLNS
Sequence of SRSF protein kinase 1 (Homo sapiens) (Q96SB4 whole entry): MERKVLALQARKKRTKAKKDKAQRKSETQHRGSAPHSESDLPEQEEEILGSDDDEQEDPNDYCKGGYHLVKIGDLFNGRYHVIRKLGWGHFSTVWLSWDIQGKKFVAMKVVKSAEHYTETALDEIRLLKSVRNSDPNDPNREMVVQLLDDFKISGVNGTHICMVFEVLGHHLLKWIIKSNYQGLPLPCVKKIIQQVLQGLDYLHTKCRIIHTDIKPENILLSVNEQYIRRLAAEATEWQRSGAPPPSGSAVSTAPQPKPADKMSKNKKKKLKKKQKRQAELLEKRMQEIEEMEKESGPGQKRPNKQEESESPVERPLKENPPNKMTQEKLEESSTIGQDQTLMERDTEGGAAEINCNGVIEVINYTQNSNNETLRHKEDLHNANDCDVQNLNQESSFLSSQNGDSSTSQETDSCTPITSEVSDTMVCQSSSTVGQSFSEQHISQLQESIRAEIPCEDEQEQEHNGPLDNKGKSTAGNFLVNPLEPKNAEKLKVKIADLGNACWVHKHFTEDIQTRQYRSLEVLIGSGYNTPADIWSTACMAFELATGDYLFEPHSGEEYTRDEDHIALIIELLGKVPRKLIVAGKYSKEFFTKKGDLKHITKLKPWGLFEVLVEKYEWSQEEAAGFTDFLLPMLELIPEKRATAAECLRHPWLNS
Sequence of Serine/threonine-protein kinase PLK2 (Homo sapiens) (Q9NYY3 whole entry, looked up): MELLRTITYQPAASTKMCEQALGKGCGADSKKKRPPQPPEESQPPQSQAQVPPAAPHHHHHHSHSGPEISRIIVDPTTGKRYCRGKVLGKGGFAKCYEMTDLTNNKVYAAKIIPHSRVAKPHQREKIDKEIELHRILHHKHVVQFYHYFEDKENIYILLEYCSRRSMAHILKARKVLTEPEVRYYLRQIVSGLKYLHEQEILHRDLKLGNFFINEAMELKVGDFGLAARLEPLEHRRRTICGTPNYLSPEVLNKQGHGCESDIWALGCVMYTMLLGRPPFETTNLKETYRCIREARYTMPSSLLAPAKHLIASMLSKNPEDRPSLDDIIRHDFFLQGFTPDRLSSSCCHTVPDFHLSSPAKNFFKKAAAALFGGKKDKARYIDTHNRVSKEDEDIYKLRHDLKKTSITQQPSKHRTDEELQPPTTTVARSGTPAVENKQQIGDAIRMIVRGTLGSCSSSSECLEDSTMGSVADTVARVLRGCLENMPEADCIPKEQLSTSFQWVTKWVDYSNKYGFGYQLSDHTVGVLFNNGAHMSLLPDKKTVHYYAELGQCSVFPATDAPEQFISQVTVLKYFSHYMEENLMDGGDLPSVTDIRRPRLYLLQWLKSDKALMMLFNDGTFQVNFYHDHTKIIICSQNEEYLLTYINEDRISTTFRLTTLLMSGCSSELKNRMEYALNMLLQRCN
Sequence of Serine/threonine-protein kinase 33 (Homo sapiens) (Q9BYT3 whole entry, looked up): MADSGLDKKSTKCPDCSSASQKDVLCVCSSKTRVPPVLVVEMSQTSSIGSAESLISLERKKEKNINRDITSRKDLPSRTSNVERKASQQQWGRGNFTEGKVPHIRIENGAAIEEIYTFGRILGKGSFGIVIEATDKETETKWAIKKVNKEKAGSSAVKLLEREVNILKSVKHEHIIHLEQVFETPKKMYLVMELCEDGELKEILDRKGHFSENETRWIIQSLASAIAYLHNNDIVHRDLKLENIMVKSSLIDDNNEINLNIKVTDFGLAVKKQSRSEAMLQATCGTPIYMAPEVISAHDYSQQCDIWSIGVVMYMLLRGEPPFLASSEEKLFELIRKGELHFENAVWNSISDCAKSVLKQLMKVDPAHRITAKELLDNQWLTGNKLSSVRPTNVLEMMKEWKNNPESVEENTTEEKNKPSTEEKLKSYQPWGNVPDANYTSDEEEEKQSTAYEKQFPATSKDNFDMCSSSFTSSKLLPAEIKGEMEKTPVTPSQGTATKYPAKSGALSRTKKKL

`Cc1ccc(S(=O)(=O)/C=C/C#N)cc1`: the residual activity in [1] is 97%; in test [2] it was 101%; in [3], 93%; in [4], 95%; in test [5], 95%; in test [6], 103%. For the same compound, the residual activity in test [7] was 96%; in [8], 98%; in test [9] it was 85%; in test [10] it was 104%; in [11], 109%; in test [12], 96%. For the same compound, the residual activity stood at 88% in test [13]; 94% in [14]; 87% in [15]; 88% in test [16]; 109% in test [17]; 92% in [18]. The figures for the residual activity in test [19] and in test [20] were 98% and 87%, respectively.
`COc1cc2ncnc(Nc3ccc(Oc4ccccc4)cc3)c2cc1OC`: the residual activity in test [1] is 8%; in test [2] it was 106%; in [3], 90%; in test [4], 105%; in [5], 90%; in [6] it was 98%. Moreover, the residual activity in test [7] worked out at 88%; in test [8], 104%; in [9], 105%; in [10] it was 110%; in [11] it was 111%; in [12] it was 96%. The residual activity in test [13] worked out at 95%; in test [14], 106%; in test [15] it was 92%; in test [16], 110%; in test [17], 106%; in [18], 103%. Further, the residual activity in test [19] is 91%; in test [20], 72%.
As for `CO[C@H]1[C@@H](OC)C[C@H](C)[C@@H](OC)C2=CC(=O)C=C(NC(=O)/C(C)=C/C=C/[C@H](OC)[C@@H](OC(N)=O)/C(C)=C/[C@@H]1C)C2=O`, the residual activity in [1] stood at 54%; in test [2], 104%; in test [3], 102%; in test [4] it was 104%; in test [5], 91%; in test [6] it was 98%. The residual activity was found to be 98% in test [7]; 100% in test [8]; 91% in test [9]; 110% in test [10]; 87% in test [11]; 96% in test [12]. Besides, the residual activity in [13] turned out to be 94%; in [14], 98%; in test [15], 89%; in test [16] it was 99%; in test [17], 93%; in test [18], 107%. Also, the residual activity turned out to be 95% in test [19] and 77% in test [20].
